Rows were chosen to be rich in hits. Some 4% of all compounds tested hit in one or more screens of this group.
TWEAK-Fn14 inh – inhibitors of TWEAK-Fn14 interaction signaling; TWEAK-stimulated Fn14 reporter cells, luciferase luminescence, 8 h; inhibition, % at 10 µM; 2% of 360,000 active; in the data active = inhibition above about 50%
KKLEB tox – reduces viability of KKLEB cystic fibrosis airway cells; activity change (cytotoxicity), % at 5 µM; KKLEB CF airway cells viability, ATPlite luminescence, overnight; hits give low values; cells stimulated with P. aeruginosa culture filtrate; 0.36% of 360,000 active;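 active = corrected activity change at or below -50% at 5 µM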
CF NFkB block – blocks PAF-induced NF-kB reporter in cystic fibrosis cells; 0.86% of 360,000 active; inhibition, % at 5 µM; KKLEB NF-kB-GFP reporter, GFP fluorescence overnight;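 active = at least 50% inhibition at 5 µM, scaled per plate between neutral and stimulator controls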;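 note: PAF is a Pseudomonas aeruginosa culture filtrate used as stimulus; plate controls were PAF-stimulated DMSO wells for no effect and unstimulated DMSO wells for full effect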
Peg3 prom inh – inhibitors of Peg3 promoter. inhibition, % at 20 µM. 1.7% of 360,000 active. HeLa PEG-Prom luciferase reporter, luminescence, overnight. AID 588405;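 active = inhibition of at least 50% at 20 µM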
TROY signal inh – blocks TROY-dependent signaling in reporter cells. Q293 LMP1-TROYcd NF-kB luciferase reporter, 4 h. inhibition, % at 10 µM. 0.98% of 360,000 active. AID 1347056;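 active = compounds whose plate-normalised and pattern-corrected inhibition of the luciferase reporter signal at the single screening dose is 50% or more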
HIF-2a inh – inhibitors of HIF-2a. 786-0 RCC cells HIF-2a reporter, luciferase luminescence, overnight. inhibition, % at 18.8 µM. 0.72% of 360,000 active. AID 624352;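 active = inhibition of the luminescence signal of 40% or more relative to plate controls, in a single-dose primary screen at 18.75 µM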
CF NFkB conf – CF NF-kB inhibition confirmation, single concentration; shares compounds with CF NFkB block; KKLEB CF airway cells, PAF-induced NF-kB-GFP fluorescence, overnight; inhibition, % at 5 µM; 64% of 1,300 active; AID 602472; in the data active = inhibition above about 40%;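 note: stimulus PAF is a Pseudomonas aeruginosa filtrate and not platelet activating factor; plate controls were DMSO wells with stimulus for no effect and unstimulated DMSO wells for full effect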
Mdm2-MdmX confirm – Mdm2/MdmX (human) interaction inhibition, confirmed | 99% of 740 active | SaOS-2 split-luciferase Mdm2/MdmX complementation, luminescence | shares compounds with HIF-2a inh | inhibition, % at 8 µM;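 active = mean inhibition of the luminescence signal across two replicates at or above 26 percent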
Target sequence (O15151 whole entry, looked up): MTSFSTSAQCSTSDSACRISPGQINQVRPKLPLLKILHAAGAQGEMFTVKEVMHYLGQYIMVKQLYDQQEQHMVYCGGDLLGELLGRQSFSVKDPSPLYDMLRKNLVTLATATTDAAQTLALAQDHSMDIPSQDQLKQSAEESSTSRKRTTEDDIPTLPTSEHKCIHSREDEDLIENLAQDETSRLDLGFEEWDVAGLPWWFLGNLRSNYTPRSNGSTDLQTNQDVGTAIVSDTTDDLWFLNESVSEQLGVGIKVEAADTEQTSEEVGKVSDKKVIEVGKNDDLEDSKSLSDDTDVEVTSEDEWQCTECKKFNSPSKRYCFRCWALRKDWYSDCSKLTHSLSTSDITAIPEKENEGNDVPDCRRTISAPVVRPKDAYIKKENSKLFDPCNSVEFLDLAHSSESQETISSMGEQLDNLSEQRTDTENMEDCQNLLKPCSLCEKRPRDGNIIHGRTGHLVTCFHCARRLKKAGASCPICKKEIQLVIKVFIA
Target sequence (Q00987 whole entry, looked up): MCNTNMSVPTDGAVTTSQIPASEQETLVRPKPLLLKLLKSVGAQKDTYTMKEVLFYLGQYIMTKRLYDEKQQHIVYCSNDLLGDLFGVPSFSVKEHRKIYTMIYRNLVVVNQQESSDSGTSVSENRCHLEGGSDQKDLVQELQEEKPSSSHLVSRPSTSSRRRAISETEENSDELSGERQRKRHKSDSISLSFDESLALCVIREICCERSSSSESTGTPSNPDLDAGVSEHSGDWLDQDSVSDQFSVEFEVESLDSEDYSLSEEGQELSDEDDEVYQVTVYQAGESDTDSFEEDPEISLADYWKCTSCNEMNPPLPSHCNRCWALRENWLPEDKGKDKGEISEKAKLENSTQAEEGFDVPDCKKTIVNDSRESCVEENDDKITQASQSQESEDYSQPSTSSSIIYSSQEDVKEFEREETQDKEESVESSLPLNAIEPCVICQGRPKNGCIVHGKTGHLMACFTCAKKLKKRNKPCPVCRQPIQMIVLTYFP
HIF-2a conf – confirmation of HIF-2a inhibitors | shares compounds with HIF-2a inh | 786-0 RCC cells, HIF-2a luciferase reporter luminescence, overnight | inhibition, % at 18.8 µM | 56% of 1,800 active | AID 651580;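 active = mean inhibition across four replicates of at least 40 percent at the single tested concentration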
HIF-1a counter – inhibits HIF-1a reporter, a counter-screen for HIF-2a inhibitors; shares compounds with HIF-2a inh; MiaPaCa-2 HIF-1a luciferase reporter, desferoxamine, overnight; inhibition, % at 18.8 µM; 72% of 1,800 active; AID 651589;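 active = mean inhibition of the reporter signal across four replicates at the single tested dose of 50% or more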
* = called active by the depositor; nt = not tested or not shown.

SMILES	TWEAK-Fn14 inh	KKLEB tox	CF NFkB block	Peg3 prom inh	TROY signal inh	HIF-2a inh	CF NFkB conf	others
CCN(Cc1nc2cc(Cl)ccc2c(=O)[nH]1)C(=O)CN1C(=O)NC2(CCCCC2C)C1=O (centres undefined)	-6	-4	2	15	10	23	nt
O=C(COC(=O)Cc1ccc(Cl)cc1)NCc1cccs1	14	13	2	-14	-19	9	nt
COc1ccc(CCn2c(C)cc(C(=O)CN3C(=O)C(=O)N(Cc4ccco4)C3=O)c2C)cc1	2	6	16	-31	-13	20	nt
BrC(=C\c1ccccc1)/C=N/n1cnnc1	72*	-10	58*	111*	16	61*	-77	HIF-2a conf=23;HIF-1a counter=97*
COc1cc(NC(=O)c2ccc(-c3ccnn3C)c3ccoc23)cc(OC)c1OC	11	-10	-7	-108	7	-194	nt
COc1ccccc1NS(=O)(=O)c1cccc(-n2c(O)c(C=Nc3ccccc3C(=O)O)c3ccccc3c2=O)c1	44	15	86*	34	38	27	93*
COC(=O)[C@@]1(Sc2ccc(C)cc2)CC(=O)N[C@@H]1c1ccc(Br)cc1	2	nt	nt	nt	0	0	nt
O=C(Nc1ccc(S(=O)(=O)N2CCCCCC2)cc1)c1[nH]ncc1[N+](=O)[O-]	-19	-12	70*	-21	-37	40*	-49	HIF-2a conf=74*;HIF-1a counter=88*
O=C(CCc1ccccc1)N=C1SC2CS(=O)(=O)CC2N1Cc1ccccc1 (centres undefined)	-1	-9	50*	7	-9	2	22
COc1ccc(C(=O)COC(=O)CCN2C(=O)C3CC=CCC3C2=O)c(OC)c1 (centres undefined)	-9	-6	0	-43	-21	-14	nt
COc1ccc(NC(=O)c2ccc(-c3csc(C)n3)cc2)cc1	4	-9	18	-208	-42	-163	nt
COCc1cccc(-c2csc(C(O)c3cccc(OC)c3)n2)c1 (centres undefined)	0	-7	3	-13	0	-30	nt
C=C1C(=O)C2=CC1CCC(=O)C1(C)CCC(OC(C)=O)C(C)(C)C1CC2O (centres undefined)	101*	9	83*	99*	46	86*	83*	HIF-2a conf=95*;HIF-1a counter=105*
O=C(Cn1ncc(Cl)c(Cl)c1=O)Nc1ccc2c(c1)OCO2	75*	-36	64*	96*	2	95*	4	Mdm2-MdmX confirm=103*;HIF-2a conf=-2;HIF-1a counter=104*
COc1cc(CN2CCc3ccccc3C2)cc([N+](=O)[O-])c1O	0	9	3	5	10	16	nt
N#C/C(=C\c1cccc(NC(=O)c2ccccc2Cl)c1)C(=O)NCCc1ccccc1	38	-31	82*	12	14	80*	9	HIF-2a conf=45*;HIF-1a counter=93*
CCOC(=O)N1CCc2c(sc(NC(=O)CN3CCOCC3)c2C(=O)Nc2ccccc2)C1	23	-9	57*	24	6	18	-1
CCN1CCN(Cc2ccc(NC(=O)c3ccc(C)c(NC(=O)c4ccc5n[nH]nc5c4)c3)cc2C(F)(F)F)CC1	-2	-11	55*	-10	-1	15	69*
COc1cccc(N2CCN(c3c(C#N)c(C(F)(F)F)nn3C)CC2)c1	34	-4	52*	-4	24	20	61*
Cc1ccc(S(=O)(=O)N(C)CC(=O)N2CCCCCC2)cc1	-1	-12	0	16	-12	13	nt
C=C1C(=O)OC2CC1C(O)CC(C)=CCCC(C)=CC(O)CC2C (centres undefined)	92*	-40	81*	98*	37	94*	97*	HIF-2a conf=98*;HIF-1a counter=107*
COCCc1nc2ccc(C(=O)NCc3cccc(-n4cccn4)c3)cc2o1	0	1	-1	-3	-5	-18	nt
C=C1C(=O)O[C@@H]2[C@H]1[C@@H](OC(=O)/C(C)=C/C)C/C(C)=C\C(=O)/C=C(\C)[C@@H]2O	67*	-4	86*	111*	29	95*	-11	Mdm2-MdmX confirm=103*;HIF-2a conf=73*;HIF-1a counter=102*
C=C1C(=O)OC2CC1C(OC(C)=O)CC(C)=CCCC(C)=CCCC2(C)O (centres undefined)	71*	-44	94*	99*	38	92*	32	HIF-2a conf=92*;HIF-1a counter=104*
Cc1cccn2c(=O)c(/C=C(\C#N)S(=O)(=O)c3ccccc3)c(Oc3ccc(Cl)cc3)nc12	12	-10	8	29	14	11	nt
SMILES	TWEAK-Fn14 inh	KKLEB tox	CF NFkB block	Peg3 prom inh	TROY signal inh	HIF-2a inh	CF NFkB conf	others
CS(=O)(=O)c1ncc(Cl)c(C(=O)Nc2ccc(OC(F)F)cc2)n1	70*	-37	90*	102*	57*	92*	88*	Mdm2-MdmX confirm=103*;HIF-2a conf=98*;HIF-1a counter=100*
CC(C)[C@H](NC(=O)c1ccccc1Cl)C(=O)OCC(=O)N1CCCCC1	-5	-1	25	-78	-52	-74	nt
COc1ccc(OC)c(Nc2ncnc3ccccc23)c1	-8	-2	11	-7	-11	-9	nt
C[C@@H]1CN([C@H](C)CO)C(=O)CCCn2nncc2CO[C@@H]1CN(C)C(=O)Nc1cccc2ccccc12	20	-2	15	0	31	19	nt
CCOC(=O)c1nc(S(C)(=O)=O)ncc1Cl	14	-4	69*	105*	21	46*	-14	HIF-2a conf=-3;HIF-1a counter=6
Cc1nnnn1/C(=C\c1ccccc1)C(=O)OCC(=O)Nc1cccc(S(=O)(=O)N(C)C)c1	72*	-16	63*	106*	26	42*	-51	HIF-2a conf=79*;HIF-1a counter=22
CCCNC(=O)C1(C)CCCN(C(=O)c2cccc(C#N)c2)C1 (centres undefined)	-2	10	3	5	-13	3	nt
Cc1ccc(C2(C)NC(=O)N(CC(=O)NC(=O)NC(C)C)C2=O)cc1 (centres undefined)	4	-8	-23	-2	3	3	nt
CCOC(=O)[C@@H]1[C@H]2COc3ccccc3[C@H]2N2C(=O)N(c3ccc(Cl)cc3)C(=O)[C@@]12C	-3	-23	24	13	-2	17	nt
NC(=O)c1sc2nc3c(c(-c4ccco4)c2c1N)CCCC3	-17	-11	65*	11	10	22	80*
Cc1c(Cl)ccc2c(C(=O)NCCCn3nccc3C)cc(-c3ccccn3)nc12	10	18	-38	13	-5	-3	nt
